Screens as filed in PubChem.
An excerpt weighted towards active compounds, which were near 3% of everything screened.
MITF TRPM1 inh = inhibitors of MITF-dependent TRPM1 promoter reporter, primary screen, cell-based, SK-MEL-5, single point, luciferase. SK-MEL-5 TRPM1 promoter luciferase, 24 h. inhibition, % at 12.5 µM. 330,000 compounds, 0.83% hits. AID 488899, 2010;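 active = mean inhibition across replicates of 60% or more, whatever share of single replicates reaches that level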
LMP1 NFkB inh = EBV LMP1-driven NF-kappaB luciferase reporter inhibitors, primary screen, cell-based, luminescence, single point; inhibition, % at 12.5 µM; 350,000 compounds, 0.69% hits; AID 504558, 2011; LMP1-induced NF-kappaB luciferase reporter cells; in the data active = inhibition above about 41%;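 also: 0% = neutral control wells and 100% = reference inhibitor control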
HIF-2a block = HIF-2a reporter inhibitors, primary screen, luminescence, 786-0 RCC cells; 786-0 RCC cells HIF-2a reporter, luciferase luminescence, overnight; inhibition, % at 18.8 µM; 360,000 compounds, 0.72% hits;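 active = inhibition of the luminescence signal of 40% or more relative to plate controls, in a single-dose primary screen at 18.75 µM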
KKLEB cytotox = cytotoxicity in KKLEB CF airway cells, primary screen, cytotoxicity control for CF NF-kB inhibitor project, cell-based, uHTS, fluorescence assay plates | 360,000 compounds, 0.36% hits | KKLEB CF airway cells viability, ATPlite luminescence, overnight; active compounds read low; cells stimulated with P. aeruginosa culture filtrate | activity change (cytotoxicity), % at 5 µM;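 active = corrected activity change at or below -50% at 5 µM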
Peg3 prom inh = Peg3 promoter-driven luciferase inhibitors, primary screen, cell-based, HeLa, luciferase luminescence; HeLa PEG-Prom luciferase reporter, overnight; inhibition, % at 20 µM; 360,000 compounds, 1.7% hits; AID 588405, 2011;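 active = inhibition of at least 50% at 20 µM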
CF NFkB inh = inhibitors of PAF-induced NF-kB signaling, primary screen, cell-based, GFP fluorescence, uHTS | KKLEB NF-kB-GFP reporter, GFP fluorescence overnight | inhibition, % at 5 µM | 360,000 compounds, 0.86% hits;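 active = at least 50% inhibition at 5 µM, scaled per plate between neutral and stimulator controls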;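 also: PAF is a Pseudomonas aeruginosa culture filtrate used as stimulus; plate controls were PAF-stimulated DMSO wells for no effect and unstimulated DMSO wells for full effect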
An asterisk follows results filed as active; ? = inconclusive; / = not tested or not shown.

SMILES	MITF TRPM1 inh	LMP1 NFkB inh	HIF-2a block	KKLEB cytotox	Peg3 prom inh	CF NFkB inh
Cc1nn(-c2ccccc2)c(C)c1/C=N/NC(=O)CSc1nc2ccccc2c(=O)n1-c1ccc(Br)cc1	-5	-5	11	-20	58*	21
O=C(Nc1cccc2ccccc12)c1ccc([N+](=O)[O-])o1	54	-10	31	-24	37	83*
Cc1cc(C)n(C(=O)/C(C#N)=N\Nc2ccccc2[N+](=O)[O-])n1	-5	3	7	3	14	-19
C=CCn1c(=O)/c(=C/c2ccc(Cl)cc2)s/c1=C(\C#N)c1nnc2n1CCCCC2	-7	71*	19	2	27	-8
CCCC(=O)Nc1ccccc1NC(=O)c1ccc2c(c1)OCO2	3	78*	8	10	6	0
S=C(NCc1ccc2[nH]c3c(c2c1)CCCC3)Nc1ccccc1	0	4	-120	-8	12	-2
CCN1CCc2nc3ccccc3c(C(=O)Nc3ccc(NC(C)=O)cc3)c2C1	9	4	13	-13	14	0
Cc1ccc(NC(=O)Cn2c(O)c(N=NC(=O)c3ccncc3)c3ccccc32)cc1	24	1	11	-7	20	-1
Oc1ccccc1/C=N/Nc1nccnc1Cl	-6	58*	-128	3	-63	-19
CCC(C(=O)NC1CCCC1)n1c(-c2cc3ccccc3[nH]2)nc2ccccc21 (stereo not drawn)	/	/	4	/	/	/
Cn1nnnc1SC1CC(=O)N(c2ccccc2)C1=O (stereo not drawn)	-4	-10	15	-9	14	1
Oc1ccc(C[C@H]2CNC(=S)N2CC2CCCN2C[C@H](Cc2ccc(O)cc2)N2C[C@H](Cc3ccccc3)N(CC3CCCCCC3)C2=S)cc1 (stereo partly drawn)	18	2	-22	-3	18	19
CC(C)CN(CC(C)C)c1nn[nH]n1	-5	0	15	20	5	-46
CC1CCc2nc(NC(=O)Cc3cccs3)sc2C1 (stereo not drawn)	-126	-26	-290	-8	-352	17
O=C(Nc1nccs1)c1cccc(N2C(=O)c3cccc4c([N+](=O)[O-])ccc(c34)C2=O)c1	34	-9	9	-5	110*	-1
O=C(Cc1ccccc1)Nc1ccc(NC(=O)c2ccco2)nc1	-63	-33	-202	3	-239	-3
COc1cc2cc(C(=O)Nc3ccc4c(c3)OCCO4)[nH]c2cc1OC	14	45*	20	8	0	-10
Cc1ccc(-c2nc3ccc(Br)cn3c2Cc2cccc(Cl)c2)cc1	/	/	-197	2	-106	-7
O=C(/C=C/c1ccccc1)CCN1CCOCC1	-3	4	-8	-7	92*	7
O=[N+]([O-])c1ccc(Nc2cccc3c2[nH]c2c(-c4ccccc4)nccc23)c([N+](=O)[O-])c1	-9	-19	12	0	16	-10
O=C(COc1ccccc1/C=C1\SC(=S)NC1=O)Nc1ccc(F)cc1	13	5	-31	2	21	52*
CC(=O)Nc1ccc(NC2=C/C(=N/S(=O)(=O)c3cccs3)c3ccccc3C2=O)cc1	102*	2	18	-32	15	81*
Cc1cc2c(=Cc3ccc(N(C)C)cc3)c3ccccc3n2[n+]1C	101*	24	69*	7	97*	-132
Cc1ccc(OCc2nc3ccccc3n2C(C(=O)NC(C)(C)C)c2ccncc2)cc1 (stereo not drawn)	/	/	-84	/	/	/
O=C1c2ccccc2C(=O)c2c(/C=C/N3CCCCC3)ccnc21	95*	-7	-18	-15	32	38
SMILES	MITF TRPM1 inh	LMP1 NFkB inh	HIF-2a block	KKLEB cytotox	Peg3 prom inh	CF NFkB inh
O=C(CCl)N(O)c1ccc(C=Cc2ccccc2)cc1	-20	53*	-191	-16	-162	-32
COc1ccc(-c2noc(CCC(=O)O)n2)cc1	-7	0	24	14	8	14
COc1ccc(CN2C[C@@H](CO)O[C@@H](n3cnc4c(NC5CC5)ncnc43)C2)cc1	/	/	-5	-8	7	0
COc1ccc(C[C@H]2CN3C(=NC[C@@H]3Cc3ccccc3)N2CCNC(=O)c2ccc(C)c(Br)c2)cc1	31	-19	2	-33	97*	27
COc1ccccc1NC(=S)NN=C(C)c1ccccn1	54	?	-110	10	-33	2
CN(C)CCNC(=O)COc1ccc(C23CC4CC(CC(C4)C2)C3)cc1	70*	-3	8	-32	97*	26
O=C(N/N=C/c1ccccc1)C(=O)N/N=C/c1ccccc1	-7	-4	2	3	4	5
C=CCNc1ncnc2c1ncn2[C@H]1CN(CCc2ccccc2)C[C@@H](CO)O1	/	/	2	0	4	-5
N/C(=N\N=C/c1ccc(Br)cc1)N/N=C\c1ccc(Br)cc1	-5	-1	-17	-2	102*	-38
O=S(=O)(Cc1ccccc1)C(c1ccccc1)S(=O)(=O)Cc1ccccc1	/	-3	5	5	18	-3
Cc1ccc(-c2c[n+](Cc3ccc(Cl)c(Cl)c3)c3n2CCC3)cc1	72*	5	26	-12	20	8
Cc1cc(Oc2ccc(N)cn2)cc(C)c1Cl	2	-7	12	-5	-12	-1
CC(C)c1cc(NC(=O)c2ccccc2)cc(C(C)C)c1O	-1	59*	10	-2	21	22
O=C(Cc1ccccc1)Nc1ccc2[nH]ncc2c1	3	-1	-27	-3	-20	14
COc1cccc(NC(=S)N(CCCN2CCCC2)Cc2cccn2Cc2ccc(Cl)cc2)c1	-31	-8	-21	-3	0	16
O=c1cc2c(c(-c3ccccc3)n1Cc1ccccc1)[C@@H](CCO)NC2	1	-2	-3	1	-11	6
O=c1c2ccc(F)cc2sn1-c1ccccc1	/	-5	-47	5	-95	54*
CCC(=O)NC(c1cccs1)c1ccc2cccnc2c1O (stereo not drawn)	76*	74*	4	10	45	6
